In PubChem BioAssay (EPA / NIEHS):
The source made the active and inactive calls. Rule for the calls: active = hit-call score of the fitted dose curve at least 0.9, where 1 is the maximum; inactive = score below 0.9.

tested on: not listed separately; experiment: ATG_NFI_CIS: Attagene CIS-FACTORIAL HepG2 Assay for human Nuclear Factor I (NFI) (AID 2282989); conditions: HepG2 cis-regulatory reporter, NFI response element transcription; actives raise or lower the signal
Summary of the method: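 HepG2 cells transiently transfected with cis-element-driven multiplexed reporter transcription units, dosed for 24 h. Reporter mRNA quantified by RT-PCR, fluorescent labelling, HpaI digestion and capillary electrophoresis; bidirectional fit versus DMSO baseline.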

Question: For `O=C(F)C1(F)C(F)(F)C(F)(F)C(F)(F)C(F)(F)C1(F)F`, which outcome is on record?
Answer: inactive

Question: For `CCN(CC)c1ccc(C=O)cc1`, which outcome is on record?
Answer: inactive

Question: Which outcome does the source give for `CCCCOC(=O)[C@H](C)O` here?
Answer: inactive

Question: Which outcome does the source give for `COCCC(=O)OC` here?
Answer: inactive

Question: With `Cc1ccc(S(=O)(=O)C(I)I)cc1` as the molecule, how does the AC50 read?
Answer: 8.6 µM (active)

Question: Which outcome does the source give for `C#CC(O)CCC` (stereo not drawn) here?
Answer: inactive

Question: With `O=C(O)C(F)(F)C(F)(F)C(F)(F)C(=O)O` as the molecule, how does the outcome read?
Answer: inactive

Question: Which outcome does the source give for `CC(C)(C)c1cc(CCC(=O)OCC(COC(=O)CCc2cc(C(C)(C)C)c(O)c(C(C)(C)C)c2)(COC(=O)CCc2cc(C(C)(C)C)c(O)c(C(C)(C)C)c2)COC(=O)CCc2cc(C(C)(C)C)c(O)c(C(C)(C)C)c2)cc(C(C)(C)C)c1O` here?
Answer: inactive

Question: With `CC(C)Nc1ccc(NC(C)C)c2c1C(=O)c1ccccc1C2=O` as the molecule, how does the outcome read?
Answer: inactive

Question: Which outcome does the source give for `CN(N=O)C(=O)N[C@@H]1[C@@H](O)[C@H](O)[C@@H](CO)O[C@@H]1O` here?
Answer: inactive

Question: With `OCCCCC(F)(F)C(F)(F)C(F)(F)C(F)(F)F` as the molecule, how does the outcome read?
Answer: inactive

Question: Which outcome does the source give for `COC(F)(C(F)F)C(F)(F)F` (stereo not drawn) here?
Answer: inactive

Question: For `N#CCCOCCC#N`, which outcome is on record?
Answer: inactive

Question: With `O=C(c1ccccc1)c1ccc(Cl)cc1` as the molecule, how does the outcome read?
Answer: inactive

Question: With `Nc1cccnc1N` as the molecule, how does the outcome read?
Answer: inactive

Question: With `N#Cc1ccccc1O` as the molecule, how does the outcome read?
Answer: inactive

target: Myc proto-oncogene protein (Homo sapiens) (UniProt P01106); experiment: ATG_Myc_CIS: Attagene CIS-FACTORIAL HepG2 Assay for human Myelocytomatosis (Myc) Proto-Oncogene Transcription Factor (AID 2282990); conditions: HepG2, Attagene cis-reporter transcription factor activity; actives raise or lower the signal
Summary of the method: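 Transiently transfected HepG2 cells bearing cis-promoter reporter units for endogenous transcription factors; 24 h exposure. Reporter mRNA measured by RT-PCR, 6-FAM primer extension, HpaI cut and capillary electrophoresis; bidirectional fit relative to DMSO.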

Chain of Myc proto-oncogene protein (Homo sapiens) (P01106 whole entry, looked up): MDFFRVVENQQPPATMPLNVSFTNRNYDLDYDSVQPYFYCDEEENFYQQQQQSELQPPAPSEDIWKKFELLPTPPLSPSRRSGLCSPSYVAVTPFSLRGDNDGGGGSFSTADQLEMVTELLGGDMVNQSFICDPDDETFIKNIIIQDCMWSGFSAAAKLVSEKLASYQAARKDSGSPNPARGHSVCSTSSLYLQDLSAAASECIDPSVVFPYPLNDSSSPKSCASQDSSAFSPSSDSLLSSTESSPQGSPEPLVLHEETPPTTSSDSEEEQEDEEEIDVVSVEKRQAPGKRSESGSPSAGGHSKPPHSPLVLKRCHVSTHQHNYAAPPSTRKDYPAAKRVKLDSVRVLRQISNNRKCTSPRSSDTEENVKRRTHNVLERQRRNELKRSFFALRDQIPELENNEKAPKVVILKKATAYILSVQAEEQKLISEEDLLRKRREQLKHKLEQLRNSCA

Question: For `Brc1ccccn1`, which outcome is on record?
Answer: inactive

Question: For `O=C1OC(=O)c2ccc3c4c(ccc1c24)C(=O)OC3=O`, which outcome is on record?
Answer: inactive

Question: Which outcome does the source give for `NCC(F)(F)C(F)(F)C(F)(F)C(F)(F)C(F)(F)C(F)(F)F` here?
Answer: inactive

Question: Which outcome does the source give for `CC(C)(C)C(=O)C1C(=O)c2ccccc2C1=O` here?
Answer: inactive

Question: For `O=C1c2c(O)ccc(Nc3ccc(CCO)cc3)c2C(=O)c2c([N+](=O)[O-])ccc(O)c21`, which outcome is on record?
Answer: inactive

Question: For `O=S(=O)(Cl)C(F)(F)C(F)(F)C(F)(F)C(F)(F)C(F)(F)C(F)(F)C(F)(F)C(F)(F)F`, which outcome is on record?
Answer: inactive

Question: Which outcome does the source give for `CC1=CCC(=O)O1` here?
Answer: inactive

Question: For `CC(O)C#CC(C)O` (stereo not drawn), which AC50 is on record?
Answer: 53.3 µM (active)

Question: Which outcome does the source give for `NC(=O)C(F)(F)C(F)(F)C(F)(F)C(F)(F)C(N)=O` here?
Answer: inactive

Question: Which outcome does the source give for `CC(C)OC(=O)COc1ccc(Cl)cc1Cl` here?
Answer: inactive

Question: With `CCn1c2ccccc2c2ccccc21` as the molecule, how does the outcome read?
Answer: inactive

Question: For `OCC(F)(F)C(F)(F)C(F)(F)CO`, which outcome is on record?
Answer: inactive

Question: Which outcome does the source give for `CCN(CCO)S(=O)(=O)C(F)(F)C(F)(F)C(F)(F)C(F)(F)C(F)(F)C(F)(F)C(F)(F)C(F)(F)F` here?
Answer: inactive

Question: With `O=C=Nc1cccc2c(N=C=O)cccc12` as the molecule, how does the outcome read?
Answer: inactive

Question: Which outcome does the source give for `O=C=NCc1cccc(CN=C=O)c1` here?
Answer: inactive

Question: With `NC(O)(C(F)(F)F)C(F)(F)F` as the molecule, how does the outcome read?
Answer: inactive

Question: For `O=C(F)C1(F)C(F)(F)C(F)(F)C(F)(F)C(F)(F)C1(F)F`, which outcome is on record?
Answer: inactive

Question: Which outcome does the source give for `CCN(CC)c1ccc(C=O)cc1` here?
Answer: inactive

Question: For `CCCCOC(=O)[C@H](C)O`, which outcome is on record?
Answer: inactive

Question: Which outcome does the source give for `CC(C)(C)c1cc(CCC(=O)OCC(COC(=O)CCc2cc(C(C)(C)C)c(O)c(C(C)(C)C)c2)(COC(=O)CCc2cc(C(C)(C)C)c(O)c(C(C)(C)C)c2)COC(=O)CCc2cc(C(C)(C)C)c(O)c(C(C)(C)C)c2)cc(C(C)(C)C)c1O` here?
Answer: inactive

Question: For `CN(N=O)C(=O)N[C@@H]1[C@@H](O)[C@H](O)[C@@H](CO)O[C@@H]1O`, which outcome is on record?
Answer: inactive

Question: Which outcome does the source give for `OCCCCC(F)(F)C(F)(F)C(F)(F)C(F)(F)F` here?
Answer: inactive

Question: With `COC(F)(C(F)F)C(F)(F)F` (stereo not drawn) as the molecule, how does the outcome read?
Answer: inactive

Question: For `N#CCCOCCC#N`, which outcome is on record?
Answer: inactive

Question: For `O=C(c1ccccc1)c1ccc(Cl)cc1`, which outcome is on record?
Answer: inactive

Question: Which outcome does the source give for `Nc1cccnc1N` here?
Answer: inactive

Question: For `N#Cc1ccccc1O`, which outcome is on record?
Answer: inactive
